This is a sample that favours compounds with a hit; in the whole collection about 15% have one here.
DT40 TDP1 CPT – growth inhibition of DT40 Tdp1-/-;hTDP1 cells with camptothecin (screen for TDP1 inhibitors). chicken DT40 Tdp1-/-;hTDP1 cells + 20 nM CPT, ATP luminescence, 48 h. Potency, µM (series often up to 46.2 µM), for the others: at the highest dose activity change, negative = growth inhibition, hits mostly inhibitors. 420,000 tested, 12% active; further: nearly all actives have a fitted effect of over 55% in size
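Chicken DT40 Tdp1-/- cells stably complemented with human TDP1 were seeded at 400 cells/well in medium containing 20 nM camptothecin, exposed to pin-transferred compounds, and grown at 37 °C for at least 48 hr. Viability was read as ATP luminescence.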
RORg inh – inhibitors of mouse ROR gamma transcriptional activity | AID 2551 | Drosophila S2 Gal4-RORgamma UAS-luciferase reporter, 20 h | 310,000 tested, 5.4% active | Potency, µM (titrated, usually from 53.6 µM), without a hit: at the top dose activity change, negative = inhibition, usual class: inhibitors; further: nearly all actives have a fitted effect of over 60% in size
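Compounds are pin-transferred onto Drosophila Schneider cells expressing a copper-inducible Gal4–ROR gamma transactivation domain fusion. After 1 hr, copper sulfate is added to 700 uM final; luciferase is read 20 hr later.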
Gal4-VP16 FLuc – Gal4-VP16 reporter inhibition counter-screen | AID 2546 | 310,000 tested, 3.5% active | Potency, µM (top dose mostly 53.6 µM), without a hit: top-dose activity, negative = inhibition, hits mostly inhibitors | Drosophila S2 Gal4-VP16 UAS-luciferase, luminescence, 20 h;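 further: Gal4-VP16 expression switched on by copper sulfate through the metallothionein promoter; nearly all actives have a fitted effect of over 50% in size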
ELG1 DNA repair – ELG1-dependent DNA repair inhibition; HEK293T ELG1-luciferase reporter, luminescence, 16 h; DNA damage induced by 5-fluorouridine; Potency, µM (highest dose often 46.1 µM), for inactives: at the top dose activity change, negative = inhibition, usual class: inhibitors; 330,000 tested, 2.3% active; AID 504467; further: nearly all actives have a fitted effect of over 55% in size
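In this reporter screen, reduction of luminescence relative to DMSO vehicle indicated activity. Compounds and 5-fluorouridine were added together to 2,000 cells per well, incubated for 16 hr at 37 °C, then developed with ONE-Glo.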
TDP1 cell noCPT – qHTS for Inhibitors of human tyrosyl-DNA phosphodiesterase 1 (TDP1): qHTS in cells in absence of CPT; DT40 Tdp1-/- hTDP1 cells, no CPT, ATP luminescence, 48 h; Potency, µM (titrated, usually from 46.2 µM), without a hit: top-dose activity change, negative = growth inhibition, usual class: inhibitors; 420,000 tested, 15% active; AID 686978, 2013; further: nearly all actives have a fitted effect of over 55% in size
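Camptothecin absent (DMSO only). Human TDP1-complemented DT40 knockout cells, 400 cells/well, 37 °C for minimum 48 hr; ATP measured via CellTiter-Glo, 30 min dark incubation, luminescence.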
12-LOX inh – inhibitors of human 12S-lipoxygenase ALOX12 | P18054 | purified 12hLO, xylenol orange hydroperoxide absorbance | Potency, µM (titrated, usually from 108 µM), for inactives: at the highest dose activity change, negative = inhibition, most hits filed as inhibitors | AID 1671190 | 580,000 tested, 1.1% active
Target sequence (P18054 whole entry, looked up): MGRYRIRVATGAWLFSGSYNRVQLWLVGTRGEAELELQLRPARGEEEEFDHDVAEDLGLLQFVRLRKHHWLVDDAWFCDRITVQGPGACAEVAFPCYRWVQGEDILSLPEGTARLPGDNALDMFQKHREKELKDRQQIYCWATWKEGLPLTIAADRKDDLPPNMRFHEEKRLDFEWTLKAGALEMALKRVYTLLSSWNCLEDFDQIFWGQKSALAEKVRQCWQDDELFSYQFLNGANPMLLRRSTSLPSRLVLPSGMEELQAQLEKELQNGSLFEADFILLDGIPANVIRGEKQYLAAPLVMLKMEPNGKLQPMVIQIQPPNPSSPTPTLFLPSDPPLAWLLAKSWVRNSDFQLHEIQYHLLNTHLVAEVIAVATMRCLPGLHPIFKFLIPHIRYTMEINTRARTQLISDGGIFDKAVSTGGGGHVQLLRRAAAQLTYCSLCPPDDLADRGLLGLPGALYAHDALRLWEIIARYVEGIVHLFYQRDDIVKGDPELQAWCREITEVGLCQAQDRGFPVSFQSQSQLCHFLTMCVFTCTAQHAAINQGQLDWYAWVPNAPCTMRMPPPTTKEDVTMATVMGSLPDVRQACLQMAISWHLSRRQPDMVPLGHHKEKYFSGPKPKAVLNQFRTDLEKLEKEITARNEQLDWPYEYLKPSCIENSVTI
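Purified human 12hLO (150 nM final) in 25 mM Hepes, 0.01% Triton X-100, pH 7.0 was preincubated 15 min at room temperature with compound. Then 40 uM arachidonic acid was added, 30 min. Hydroperoxide was read by Fe-XO absorbance ratio 573/405 nm.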
The depositor's hits bear a star; ? = inconclusive; . = no result given; [ ] = remark or other dose. The call rests on the fitted dose curve; in most records, active means well fitted curve in the direction sought with a large enough effect; inconclusive means small, poorly fitted or top-dose-only effect, or another doubt; inactive means no such curve, though single readings can be large; an effect the other way counts as inactive or inconclusive. On the % scale 0 is the no-effect control and ±100 the full control effect; potency means the concentration at half of the fitted maximal effect.

SMILES	DT40 TDP1 CPT	RORg inh	Gal4-VP16 FLuc	ELG1 DNA repair	TDP1 cell noCPT	12-LOX inh
CC(C)C[C@H]1CN([C@@H](Cc2ccc(O)cc2)CN2CCC[C@@H]2CN2C(=S)NC[C@@H]2Cc2ccccc2)C(=S)N1CC1CCCCC1	16.4µM*	.	.	.	16.4µM*	?
Cn1cc(CN2CCCCC2CO)c(-c2ccc(Oc3ccccc3)cc2)n1 (configuration not stated)	?	14.5%	0.1%	3.1%	?	-4.8%
Cc1ccc(NC(=O)C(=O)NCCN2CCN(Cc3ccc([N+](=O)[O-])cc3)CC2)cc1	-27.7%	22.9%	7.6%	?	?	-27.1%
COc1ccc(Cl)cc1C(=O)NNC(=O)C1CCCC(C(F)(F)F)C1 (configuration not stated)	.	.	.	.	.	49.5%
CN(Cc1cccs1)C(=O)c1ccc(-c2ccccc2)cc1	.	.	.	.	.	1.7%
CCOC(=O)c1ccc(NC(=S)NCCNC(C)=O)cc1	.	.	.	.	.	2.0%
C[C@H]1[C@@H](NC(=O)Nc2cccc(C#N)c2)CC[C@@]23CCCN2C(=O)CCC[C@@H]13	.	.	.	.	.	0.9%
Nc1ccc2[nH]ncc2c1	18.4µM*	3.0%	-6.0%	?	20.6µM*	0.8%
CCOC(=O)CN1C(c2ccc(O)cc2)Nc2ccc(Br)cc2C1c1ccccc1 (configuration not stated)	14.6µM*	25.6%	?	?	?	-13.4%
COc1ccc2[nH]c3c(c2c1)CCNC31CCN(C(=O)CC(C)C)CC1	.	.	.	.	.	8.3%
Cc1ccc(-c2c3c(nc4sc(C(N)=O)c(N)c24)CCCC3)o1	-5.0%	10.0%	-4.6%	?	-23.6%	-21.9%
CC(OC(=O)c1cc[n+]([O-])cc1)C(=O)Nc1ccc(Cl)cn1 (configuration not stated)	-7.7%	22.7%	-4.2%	0.0%	-10.1%	0.0%
Cc1ccc(-c2cc(C(=O)NCc3cnn(C)c3C)c3ccccc3n2)cc1C	?	.	.	.	18.4µM*	0.0%
CC1CCC(C(C)C)C(OC(=O)COC(=O)c2cccn2C)C1 (configuration not stated)	0.7%	12.6%[10 µM]	2.0%	-26.9%	-7.5%	10.6%
O=C(/C=C/c1ccc(S(=O)(=O)N2CCOCC2)cc1)Nc1cc(F)ccc1F	?	.	.	?	20.6µM*	0.8%
CCCCCCCCOC(=O)C1=C(C)Nc2nnnn2C1c1cccs1 (configuration not stated)	16.4µM*	-12.1%	?	?	16.4µM*	?
Cc1ccc(S(=O)(=O)N2CCCN(C(=O)CN3CCOCC3)C2c2ccccc2)cc1 (configuration not stated)	.	.	.	.	.	-1.5%
COc1ccc(C)cc1NC(=O)COC(=O)c1c(-c2ccccc2)noc1C	23.1µM*	.	.	.	23.1µM*	?
O=[N+]([O-])c1ccc(/C=N/Nc2nc3ccccc3o2)cc1	0.1%	-23.9%	-3.8%	?	16.7%	-21.5%
CN(C)c1ccc(/C=N/Nc2nc3ccccc3o2)cc1	?	6.31µM*	11.2µM*	?	-7.0%	20.8%
COc1ccccc1Nc1nc(N)nc(CCl)n1	18.4µM*	3.1%	?	?	13µM*	0.0%
CC1CN(C(=O)c2cc3c(=O)n4ccccc4nc3n2C)CC(C)O1 (configuration not stated)	12.9%	-4.6%	2.8%	?	-5.5%	-5.0%
Cc1ccc(-c2noc(Cn3nc(C(=O)O)c4ccccc4c3=O)n2)cc1	-0.7%	15.3%	-8.5%	26.6%	-6.4%	-15.9%
Cc1ccc(OCc2ccc(C(=O)Nc3nc4ccccc4n3Cc3ccccc3)o2)c([N+](=O)[O-])c1	?	?	0.316µM*	?	?	10.2%
O=C(N[C@H](Cc1ccncc1)C1CC(O)C1)c1cccn1C1CC1 (some centres not stated)	.	.	.	.	.	77.6%
SMILES	DT40 TDP1 CPT	RORg inh	Gal4-VP16 FLuc	ELG1 DNA repair	TDP1 cell noCPT	12-LOX inh
Cc1csc(NC(=O)CSc2ccccc2)n1	.	.	.	.	.	-25.7%
O=C(Nc1nc2ccccc2n1CCN1CCOCC1)c1ccc(COc2ccccc2Br)o1	?	2µM*	5.62µM*	20.6µM*	?	13.4%
O=C1CSC2(C(=O)N(Cc3ccccc3)c3ccccc32)N1c1ccc(Cl)cc1 (configuration not stated)	16.4µM*	.	.	.	20.6µM*	4.6%
COc1ccc(NC(=O)N[C@H]2[C@H](O)[C@@H](N3CCN(C)CC3)[C@@H]3OC[C@H]2O3)cc1	.	.	.	.	.	56.9%[176 µM]
CC1CCN(C(=O)CCC(=O)N2CC(C)Oc3ccccc32)CC1 (configuration not stated)	-0.3%	-11.8%	3.9%	15.3%	-23.1%	26.3%
COc1cnn(-c2ccc(C)cc2)c(=O)c1SCc1ccccc1	-29.1%	0.8%	-8.5%	?	?	-4.8%
O=[N+]([O-])c1cccc(COc2ccccc2CN2CCCCC2)c1	?	.	.	.	?	2.3%
CCCCN1C(=S)NC[C@@H]1c1ccccc1	-13.7%	2.82µM*	12.6µM*	0.2%	-18.6%	-22.4%
Cc1ccc(-n2c(C3CCN(C(=O)c4ccc5ccccc5n4)CC3)n[nH]c2=O)cc1	.	.	.	.	.	-12.4%
Cc1ccc(S(=O)(=O)N2CCN(C(=O)Cc3c(C)nn(C)c3C)CC2)cc1	.	.	.	.	.	27.1%
CCOc1ccc2[nH]c(=O)c(CN(Cc3cccs3)C(CC)c3nnnn3C(C)(C)CC)cc2c1 (configuration not stated)	20.6µM*	-0.9%	-12.3%	?	18.4µM*	3.0%
COc1ccccc1C(=O)Nc1ccc(S(=O)(=O)Nc2nc(C)cc(C)n2)cc1	2.2%	.	.	.	4.8%	-9.4%
COc1ccc(OCCN(C)C(=O)c2cn(C)c3ccccc23)cc1	.	.	.	.	.	18.4%
CCN(C(=O)COc1ccc(C(C)=O)cc1)c1cccc2ccccc12	14.6µM*	.	.	?	?	1.0%
COc1ccc(-n2c(SCC(=O)c3c[nH]c(C(=O)N4CCCC4)c3)nnc2-c2ccncc2)cc1	.	.	.	.	.	-9.4%
O=C(O)Cn1ccc2cc(OCCc3cccc(-c4cccc(F)c4)c3)cnc21	.	.	.	.	.	50.1µM*
C=CCOc1cccc(N)c1	.	.	.	.	.	23.9%
O=C(O)CCc1ccc(-c2ccc(Cl)cc2)n1Cc1ccco1	-1.9%	-0.3%	21.5%	6.0%	-5.7%	39.8µM*
C[C@H]1[C@H](C)CC[C@]2(C(=O)O)CC[C@]3(C)C(=CCC4[C@@]5(C)C[C@@H](O)[C@H](O)[C@@](C)(CO)[C@@H]5CC[C@]43C)[C@H]12 (some centres not stated)	0.7%	11.2µM*	-5.8%	.	?	.
O=C1CCCN1CCCNC(=S)Nc1ccccc1	7.4%	24.6%	-8.4%	21.3%	0.8%	28.2µM*
CC(C)C[C@H]1CNC(=S)N1CC1CCCN1C[C@H](Cc1ccc(O)cc1)N1C[C@H](Cc2ccccc2)N(CC2CCCCCC2)C1=S (some centres not stated)	?	.	.	.	20.6µM*	?
O=C(Cc1cccs1)NCc1ccsc1	.	.	.	.	.	14.4%
CCOc1cc(C(c2c[nH]c3ccccc23)c2c[nH]c3ccccc23)ccc1O	.	.	.	.	.	-28.8%

Assay outcomes (PubChem BioAssay)
